# Compounds with a hit are over-represented: about 6.5% of the library has one in this group of screens.
# MARV entry inh – inhibitors of Marburg virus binding or cell entry | Marburg virus pseudotyped entry inhibition, cell reporter | Potency, µM (titrated, usually from 37.8 µM), for inactives: top-dose activity change, negative = inhibition, hits mostly inhibitors | 300,000 compounds, 1.8% hits | AID 540276; calls by dose curve; tested in HEK293 cells; note: potency is the fitted concentration of half-maximal effect
# Vaccinia mCherry – inhibitors of vaccinia virus infection (mCherry reporter signal); Vaccinia virus mCherry reporter infection, fluorescence; Potency, µM (highest dose often 36.5 µM), without a hit: at the top dose activity change, negative = inhibition, hits mostly inhibitors; 310,000 compounds, 0.63% hits; AID 720579; calls by dose curve; tested in A549 cells; note: potency is the fitted concentration of half-maximal effect; nearly all actives have a fitted effect of over 35% in size
# LASV entry inh – inhibitors of Lassa virus binding or cell entry. Lassa virus pseudotype entry inhibition, cell reporter. Potency, µM (doses to about 37.9 µM), for inactives: at the highest dose activity change, negative = inhibition, most hits filed as inhibitors. 300,000 compounds, 1.2% hits. AID 540256; calls by dose curve; tested in HEK293 cells; note: potency is the fitted concentration of half-maximal effect; nearly all actives have a fitted effect of over 50% in size
# Vaccinia Venus – vaccinia inhibition (Venus reporter); Potency, µM (series often up to 36.5 µM), for the others: top-dose activity change, negative = inhibition, hits mostly inhibitors; 330,000 compounds, 0.46% hits; Vaccinia virus Venus reporter expression, fluorescence; AID 720580; calls by dose curve; tested in A549 cells; note: potency is the fitted concentration of half-maximal effect; nearly all actives have a fitted effect of over 30% in size
# HCMV inh – blocks human cytomegalovirus replication; activity change, negative = inhibition, % at 57.5 µM; AID 1259415; 410,000 compounds, 4.5% hits; HFF cells, HCMV-luciferase reporter, 72 h; stronger effect = lower value; in the data active = activity change below about -60%; inconclusive = no clear call, values can overlap the other calls; inactive = above about -39%
#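 Steps: HFFs plated, 16 h 37C; compounds added; HCMV-luciferase added to MOI 1 PFU/cell; 72 h 37C; OneGlo reagent, 5 min room temperature; luminescence read, normalized to controls.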
# FMDV antiviral – antivirals against foot and mouth disease virus; 410,000 compounds, 1.2% hits; AID 1159524; Potency, µM (top dose mostly 57.9 µM), for inactives: top-dose activity change, negative = inhibition, hits mostly inhibitors; FMDV antiviral cell-based qHTS; calls by dose curve; tested in HEK293T cells; note: read-out not given here; potency is the fitted concentration of half-maximal effect; nearly all actives have a fitted effect of over 45% in size
# * hit, by the source's call; i = inactive; ? = inconclusive; . = no result given; + = active, no number; ! = a repeat was not active; [ ] = dose if it differs, or a comment. % is set by controls: 0 for no effect and ±100 for the full control effect.
SMILES,MARV entry inh,Vaccinia mCherry,LASV entry inh,Vaccinia Venus,HCMV inh,FMDV antiviral
COC(=O)c1cccc(-n2nnnc2SCC(=O)Nc2cc(C)on2)c1,11%,.,8%,-7%,-91*,-2%
Nc1ccn([C@@H]2O[C@H](CO)[C@@H](O)[C@H]2O)c(=O)n1,.,-20%,.,-14%,40,-13%
COc1ccc(NC(=O)C(c2ccccn2)N(C(C)=O)c2ccc(C)cc2)cc1 (stereo unspecified),-2%,i,-10%,-5%,93,18%
CN(c1ccccc1)c1ccc(/C=N/NC(=O)CC#N)cc1,13µM*,-3%,15µM*,-6%,?,2%
Cc1ccc([N+](=O)[O-])cc1N=Nc1c(C)[nH]n(C(N)=S)c1=O,.,.,.,.,15,8%
CCOc1ccc(S(=O)(=O)NCCC(=O)N2CCN(c3ccccc3O)CC2)cc1,-15%,-17%,-18%,?,-18,-22%
CN(C1CCCCC1)S(=O)(=O)c1ccc2c(c1)c(=O)c(C(=O)NCc1ccccc1Cl)cn2C,1%[46.1 µM],-16%,4%[46.1 µM],0%,-20,-21%
CC(C)(CNC(=O)c1cnn(-c2nccc(-c3cc4ccccc4o3)n2)c1C1CC1)N1CCOCC1,.,0%,.,-1%,.,6%
Cn1cnnc1SCC(=O)c1ccc(OC(F)F)cc1,21%,.,1%,.,-78*,4%
Cc1ccc(S(=O)(=O)/N=C(\CN2CCOCC2)N2CCCC2)cc1,0%,-16%,17%,-11%,28,.
CC1CCN(C(CC(=O)c2ccccc2)C(=O)c2ccccc2)CC1 (stereo unspecified),?,-4%,?,22%,-86*,-17%
CCOC(=O)c1cccc(NC(=O)c2cc(-c3ccc(Cl)s3)nc3ccccc23)c1,-4%[46.1 µM],-15%,2%[46.1 µM],-8%,4,-20%
Cc1ccc(/C=C/C(=O)c2ccccc2O)cc1,?,-2%,19%,-15%,9,-18%
COc1ccccc1N1CCN(C(=O)CCCn2c(=S)[nH]c3ccccc3c2=O)CC1,.,?,.,?,-15,25µM*
COc1cc(Nc2nc(-c3ccccc3)c3cc(C)ccc3n2)cc(OC)c1OC,?,-29%,?,-21%,97,?
O=C1c2cccc3cccc(c23)C(=O)N1CCN1CCN(C(=S)Nc2ccc(Cl)cc2)CC1,9%,-15%,1%,-4%,4,14%
CCc1ccc(NC(=O)Nc2ccc3c(c2)N(C)C(=O)CS3)cc1,.,0%,.,-13%,-69*,-7%
Cc1cccc(OCC(=O)Nc2ccc3c(c2)nc(CCN2CCN(c4ccccn4)CC2)n3C)c1,.,.,.,.,+,32µM*
CCN(c1ccccc1)S(=O)(=O)c1ccc(NCC2COc3ccccc3O2)nc1 (stereo unspecified),?,.,16µM*,.,8,?
CCCS(=O)(=O)NCCc1csc2nc(-c3ccc(OC)cc3)nn12,.,-12%,2%[46.1 µM],-5%,41,2%
COc1cc2c(cc1OC)C(COc1ccccc1OC)N(C(=O)COc1ccc(Cl)cc1)CC2 (stereo unspecified),.,-18%,?,-13%,-11,?
O=[N+]([O-])c1cc(O)c2ncccc2c1,?,1µM*,?,1µM*,-97*,-22%
COc1ccc(CN(C(=O)c2nsc(Cl)c2Cl)C(C(=O)NC2CCCCC2)c2ccc(OC)cc2)cc1 (stereo unspecified),15µM*,-12%,?,-22%,-36,.
CN(C)c1ccc(C2C=C(c3ccc(Cl)cc3OC(F)F)Nc3ncnn32)cc1 (stereo unspecified),?,.,14µM*,?,-22,-22%
CC(O)CNCCOc1ccccc1OCc1ccccc1 (stereo unspecified),?,-9%,7%,-17%,-32,-14%
SMILES,MARV entry inh,Vaccinia mCherry,LASV entry inh,Vaccinia Venus,HCMV inh,FMDV antiviral
Nc1nc(-c2ccccn2)nc(N)c1Cc1ccc(Cl)cc1Cl,?,?,?,-17%,-93*,6%
COc1ccc(CNC(=O)c2cccc3c(-c4cccc(C(N)=O)c4)coc23)cc1OC,.,-4%,.,-30%,-94*,7.9µM*
CCNS(=O)(=O)c1ccc(CCC(=O)N2CCN(c3cccc(Cl)c3)CC2)cc1,?,-28%,?,-14%,-23,28µM*
CC(=O)N1CCN(S(=O)(=O)c2cccc(C(=O)N(C)Cc3ccc(C)o3)c2)CC1,7%,i,1%[46.1 µM],-14%,-27,9%
CSc1cccc(NC(=O)CN2C(=O)COc3ccc(S(=O)(=O)N4CCC(C)CC4)cc32)c1,.,-1%,-15%[46.1 µM],-2%,13,-17%
Cc1ccc(O)c(CNCCNCc2cc(C)ccc2O)c1,.,?,.,-10%,-67*,-20%
CCc1ccccc1NC(=O)CN1C(=O)C2CCCN2c2ccc(S(=O)(=O)N(CC)CC)cc21 (stereo unspecified),.,-5%,9%[46.1 µM],4%,11,-4%
O=C(Nc1cccc(F)c1)C1CCN(c2nc3ccccc3[nH]2)CC1,.,i,8%[46.1 µM],-2%,+,-11%
COc1cc(C(=O)Nc2ccc3nc4n(c(=O)c3c2)CCCCC4)cc(OC)c1OC,-15%[46.1 µM],-10%[7.34 µM],-12%[46.1 µM],-1%[7.34 µM],9,10µM*!
NC(Cc1ccc(C(F)(F)F)cc1)c1csc(NC(=O)Nc2ccccc2)n1 (stereo unspecified),.,?,.,10µM*,-28,-24%
COc1ccc(NC(=O)N2CCc3c([nH]c4ccc(OC)cc34)C2c2ccc(OC)cc2)cc1 (stereo unspecified),.,-6%,?,-4%,?,-16%
CNCCCC1c2ccccc2C=Cc2ccccc21,3.5µM*,-10%,?,?,-6,-17%
COc1ccc2c3c([nH]c2c1)[C@H](CO)N(C(=O)C1CCC1)CC31CCN(C(=O)c2ccncc2)CC1,.,.,.,.,11,.
CCOC(=O)C1CCCN(CC(=O)N2CCCc3c2c(=O)oc2ccc(OCc4ccccc4)cc32)C1 (stereo unspecified),0%[46.1 µM],-12%,15%[46.1 µM],10%,34,-19%
CNc1cc(OC)c(C(=O)N[C@H]2CCN(Cc3ccccc3)[C@H]2C)cc1Cl,.,.,.,.,.,-17%
Cc1cc(Nc2ccccc2O)nc(C)n1,1%[46.1 µM],-2%,6%[46.1 µM],-4%,-1,12%
Clc1ccccc1-c1nn2c(-c3ccncc3)nnc2s1,7.3µM*,-21%,?,-26%,.,-7%
CCC(Oc1ccc(F)cc1)C(=O)Nc1cc(-c2ccc(C)cc2)no1 (stereo unspecified),-11%[46.1 µM],-13%,4%[46.1 µM],-13%,32,-3%
COc1ccc(C(=O)CCc2ccc(OC)c(OC)c2)cc1,?,i,-21%[46.1 µM],6%,-80*,-13%
COc1cc(-c2nc(SCC(=O)Nc3ccc4c(c3)OCO4)c(-c3ccccc3)[nH]2)cc(OC)c1OC,?,-16%,?,-15%,?,3%
Cc1cc(Nc2cccc(C(F)(F)F)c2)nc2ccc(NC(=O)c3cccc(Cl)c3)cc12,.,-22%,-27%[46.1 µM],-22%,-104*,?
COc1ccc(Cc2[nH]n3c(=O)cc(C)nc3c2-c2ccccc2)cc1,?,i,-7%[46.1 µM],-17%,-36,-12%
CCN1C(C(=O)c2ccccc2)=C(OC(=O)COc2ccc(C)cc2)c2ccccc2S1(=O)=O,?,?,0%[46.1 µM],?,-32,-4%
Cc1ccccc1OCC(=O)N/N=C/c1ccc([N+](=O)[O-])o1,-3%,.,.,.,-86*,?
